In the library only some 19% were active in any assay of this set; here they are far more common.
HT1080 IDH1KD tx = qHTS for induction of synthetic lethality in tumor cells producing 2HG: qHTS for the HT-1080-IDH1KD cell line; HT-1080 IDH1 knockdown viability, ATP luminescence, 48 h; Potency, µM (doses to about 46.1 µM), for the others: at the highest dose activity, negative = toxicity, most hits filed as cytotoxic; 2% of 360,000 active; AID 686971, 2013;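 note: potency is the fitted concentration of half-maximal effect; 0% = DMSO wells and -100% = cell-free medium wells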
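CellTiter-Glo luminescence after 48 h compound exposure at 37 degrees C of IDH1-knockdown HT-1080 cells in 5% FBS RPMI. %Activity scaled between DMSO wells and cell-free media wells, with curves fitted and assigned curve classes.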
HT1080-NT tox = qHTS for induction of synthetic lethality in tumor cells producing 2HG: qHTS for the HT-1080-NT fibrosarcoma cell line. HT-1080-NT fibrosarcoma viability, CellTiter-Glo ATP luminescence, 48 h. 1.6% of 360,000 active. Potency, µM (highest dose often 46.1 µM), without a hit: top-dose activity, negative = less viability, hits mostly cytotoxic;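 note: NT is the 2HG producing partner of a matched IDH1 knockdown line; potency is the fitted concentration of half-maximal effect; 0% = DMSO-treated cells and -100% = media-only wells without cells; nearly all actives have a fitted effect of over 55% in size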
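Luminescent CellTiter-Glo readout after 48 hours of compound exposure at 37 degrees C defined viability of HT-1080-NT cells. Activity was normalized to DMSO wells and cell-free media wells; concentration-response curves were fitted and assigned curve classes.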
TDP1 cell CPT = qHTS for Inhibitors of human tyrosyl-DNA phosphodiesterase 1 (TDP1): qHTS in cells in presence of CPT; chicken DT40 Tdp1-/-;hTDP1 cells + 20 nM CPT, ATP luminescence, 48 h; Potency, µM (top dose mostly 46.2 µM), without a hit: top-dose activity change, negative = growth inhibition, hits mostly inhibitors; 12% of 420,000 active; note: potency is the fitted concentration of half-maximal effect; nearly all actives have a fitted effect of over 55% in size
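Chicken DT40 Tdp1-/- cells complemented with human TDP1, 400 cells/well, exposed to compounds plus 20 nM camptothecin for at least 48 h at 37 C; viability read as ATP content by CellTiter-Glo luminescence.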
TDP1 cell noCPT = qHTS for Inhibitors of human tyrosyl-DNA phosphodiesterase 1 (TDP1): qHTS in cells in absence of CPT | DT40 Tdp1-/- hTDP1 cells, no CPT, ATP luminescence, 48 h | AID 686978, 2013 | 15% of 420,000 active | Potency, µM (series often up to 46.2 µM), inactives show top-dose activity change, negative = growth inhibition, hits mostly inhibitors; note: potency is the fitted concentration of half-maximal effect; nearly all actives have a fitted effect of over 55% in size
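Camptothecin absent (DMSO only). Human TDP1-complemented DT40 knockout cells, 400 cells/well, 37 °C for minimum 48 hr; ATP measured via CellTiter-Glo, 30 min dark incubation, luminescence.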
IL-1B inflam inh = qHTS for Inhibitors of Inflammasome Signaling: IL-1-beta AlphaLISA Primary Screen | THP-1 LPS/ATP IL-1B secretion, AlphaLISA, 16 h; stronger effect = lower value | activity change, % at 57.5 µM | 4.7% of 360,000 active | AID 743279, 2014; in the data active = activity change below about -50%; inconclusive = mostly about -30% to -49%
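THP-1 cells pretreated 1 hr with compounds (up to 57.5 uM final), then stimulated with LPS (250 ng/mL final) plus ATP (1.25 mM final); secreted IL-1B measured by AlphaLISA after 16 hr, decreased signal indicating inhibition.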
* marks the source's active call; other numbers are inactive results; i = inactive; ? = inconclusive; / = not tested or not shown; ! = a repeat was not active; [ ] = another dose, or the depositor's remark. Unless noted, calls come from the whole dose curve; as a rule, active = well fitted curve in the direction sought with a large enough effect; inconclusive = small, poorly fitted or top-dose-only effect, or another doubt; inactive = no such curve, though single readings can be large; an effect the other way counts as inactive or inconclusive. Unless noted, % is set by controls: 0 for no effect and ±100 for the full control effect.

SMILES	HT1080 IDH1KD tx	HT1080-NT tox	TDP1 cell CPT	TDP1 cell noCPT	IL-1B inflam inh
COc1ccc(-c2[nH]c(-c3cccc(OC)c3)nc2SCC(=O)NCc2ccco2)cc1	-14.1%	-24.0%	-7.1%	?	-13.5
Cc1ccc(SCC(=O)NC(=O)c2ccccc2Br)c(C)c1	6.4%	-3.1%	-11.4%	-26.4%	12.1
N#Cc1cc2c(nc1SCC(=O)Nc1sc3c(c1C#N)CCC3)CCCC2	-4.0%	-1.6%	?	11.6µM*	-60.1*
Oc1ccccc1-c1nc(N2CCCC2)c2ccccc2n1	12.7%	11.6%	-12.7%	-29.0%	?
c1ccc(-c2cccc(N3CCC4(CCNCC4)CC3)c2)cc1	/	/	9.2µM*	8.2µM*	/
COc1cc(/C=N/NC(=O)c2ccc(O)cc2)ccc1OCC(=O)N1CC(C)OC(C)C1 (stereo not drawn)	0.5%	-13.2%	-15.0%	-10.1%	21.8
COCCn1c(SCC(=O)Nc2ccc(OC)cc2OC)nc2ccccc2c1=O	2.9%	13.0%	-17.9%	2.6%	5.0
COc1ccc(C(=O)N2CCOc3ccc(CN4CCN(c5ccccn5)CC4)cc3C2)o1	/	/	3.6%[9.04 µM]	-21.9%	/
O=C(CSc1nnnn1C1CC2CCC1C2)Nc1ccnc2ccccc12 (stereo not drawn)	-20.4%	-12.7%	0.164µM*	0.164µM*	-17.7
Cc1cccc(NC(=O)C2CCN(C(=O)c3ccc(Cl)cc3)CC2)n1	-12.6%	4.6%	9.7%	?	19.7
c1ccc(NN(Cc2cnccn2)c2ccccc2)cc1	-10.8%	0.5%	-22.9%	?	-14.5
Cc1ccc2cc(CCNS(=O)(=O)c3ccc(Cl)cc3)c(=O)[nH]c2c1C	-13.9%	-17.2%	20.6µM*	23.1µM*	-78.7*
Cc1cc(NC(=S)N(CCN2CCOCC2)Cc2ccccc2F)ccc1Cl	0.5%	-18.3%	?	18.4µM*	-58.5*
O=S1(=O)CC(N2CCN(Cc3ccccc3F)CC2)CN1Cc1cn(Cc2ccc(C(F)(F)F)cc2)nn1 (stereo not drawn)	?	-17.9%	13µM*	9.2µM*	-21.4
Cc1ccc(N(C)S(=O)(=O)c2nnc(NC(=O)c3ccco3)s2)cc1	-0.4%	0.5%	-13.5%	26.9%	-9.8
COc1ccccc1-c1noc(-c2ccc(NCC3CCCO3)c([N+](=O)[O-])c2)n1 (stereo not drawn)	/	/	18.4µM*	8.2µM*	/
N#Cc1cc2c(nc1SCC(=O)Nc1sc3c(c1C#N)CCC3)CCCCC2	-3.9%	9.7%	?	-21.4%	-7.9
Cc1cccc(Cn2nnc(C(=O)Nc3cc(C)ccc3C)c2N)c1	/	/	29.1µM*	18.4µM*	/
NS(=O)(=O)c1ccc(CNC(=O)/C=C/c2cccc(Cl)c2)cc1	8.7%	9.9%	2.5%	0.7%	0.0
Cc1ccc(-c2cc(C(F)(F)F)nc(SCC(=O)c3cccc([N+](=O)[O-])c3)n2)cc1	1.4%	-23.1%	?	?	-53.3*
CCOc1ccc(N(CC(=O)NCc2cccnc2)S(=O)(=O)c2ccc(F)cc2)cc1	?	8.8%	-15.4%	-13.5%	i
COc1cccc(CNC(=O)c2ccc3c(c2)c(C)c(C)n3Cc2ccccc2)c1	/	/	16.4µM*	18.4µM*	/
CCOc1ccc2[nH]c(=O)c(CN(Cc3cccs3)Cc3nnnn3C(C)(C)C)cc2c1	?	?	20.6µM*	15.8µM*	?
O=C(CN1CCN(S(=O)(=O)c2ccccc2F)CC1)Nc1ccnn1C1CCCC1	0.8%	-0.3%	?	20.6µM*	16.3
COc1ccc(CNC(=O)c2sc(=O)n(Cc3ccc(-c4ccccc4)cc3)c2C)cc1OC	?	-11.5%	11.6µM*	11.6µM*	-13.0
SMILES	HT1080 IDH1KD tx	HT1080-NT tox	TDP1 cell CPT	TDP1 cell noCPT	IL-1B inflam inh
O=C(CSc1nnc(-c2cccnc2)n1Cc1ccccc1)NCc1ccccc1	7.2%	11.8%	11.5%	-17.2%	-19.8
CNC(=S)N(Cc1cccs1)Cc1cc2cc(OC)c(OC)cc2[nH]c1=O	0.3%	-5.3%	?	18.4µM*	2.1
CCOC(=O)c1cc2c(=O)n3ccccc3nc2n(C(C)C)c1=NC(=O)c1c(-c2c(F)cccc2Cl)noc1C	7.4%	-11.3%	8.2µM*	8.2µM*	-3.1
O=C(CSc1nc2ccccc2c(=O)n1CCCN1CCOCC1)Nc1ccccc1OC(F)F	-0.3%	7.5%	18.4µM*	20.6µM*	-23.8
O=C(Cc1ccccc1)N/N=C/c1cc2c(cc1Cl)OCO2	4.1%	7.2%	?	29.1µM*	5.9
COc1cc(C2CC(=O)Oc3cc(C)cc(C)c32)cc(OC)c1OC (stereo not drawn)	0.0%	1.4%	6.1%	-21.8%	38.9
CCN(CCCNc1ncnc2nc[nH]c12)c1cccc(C)c1	-13.6%	-0.2%	18.4µM*	?	40.1
CCOc1ccc2ncc(S(=O)(=O)c3ccccc3)c(N3CCN(c4ccccc4)CC3)c2c1	21.2%	23.7%	14.6µM*	?	14.5
CCCC(=O)N1CCC1(C)C(=O)Nc1scc(C)c1C#N (stereo not drawn)	20.1%	26.6%	20.6µM*	14.6µM*	7.2
CCN(c1ccccc1)S(=O)(=O)c1cc(C(=O)NCC(c2ccc(OC)cc2)N(C)C)ccc1C (stereo not drawn)	-20.6%	?	?	16.4µM*	-74.2*
CCN(CC)C(=S)SCC(=O)Nc1ccc(F)cc1	-1.1%	1.2%	20.6µM*	?	-25.9
Cc1ccc(S(=O)(=O)c2cn(C)c3cc(N4CCCC4)c(F)cc3c2=O)c(C)c1	/	/	?	23.1µM*	/
CCOC(=O)c1sc2nc3n(c(=O)c2c1C)CCC(C)CC3 (stereo not drawn)	0.0%	?	?	?	?
CN1CCN(C(=O)/C(=C/c2cn(S(=O)(=O)N(C)C)c3ccccc23)NC(=O)c2ccccc2)CC1	-14.1%	-26.0%	-0.9%	0.7%	?
COc1ccc(N2CCN(C(=O)Cn3cnc4c(cnn4-c4ccc(C)cc4)c3=O)CC2)cc1	18.5%	14.7%	15.1%	9.3%	19.4
COc1ncc2nc(C)c(=O)n(C[C@H]3CCCO3)c2n1	/	/	3.5%	1.1%	/
COCCNC(=O)CCSc1nc(-c2ccc(OC)cc2)cc(C(F)(F)F)n1	2.4%	?	23.1µM*!	20.6µM*	-8.5
COc1ccc(NC(=O)Cn2c(C)cc(=O)c3ccccc32)cc1	?	-20.2%	10.3µM*	11.6µM*	39.2
Cc1ccc(NC(=O)CN2C(=O)CNC2=O)cc1	-2.6%	-1.7%	-4.3%	2.1%	-12.3
COc1ccc2c(COC(=O)c3cccc(S(=O)(=O)NCC(C)C)c3)cc(=O)oc2c1	-22.5%	-20.7%	?	?	20.3
O/N=C1/CCc2cccc3cccc1c23	-3.0%	7.9%	15.0%	-8.0%	16.0
O=C(NCCCn1ccnc1)c1cc2c(ccc3ccccc32)o1	24.4%	13.5%	0.7%	3.8%	30.3

Source: PubChem BioAssay (National Center for Advancing Translational Sciences (NCATS))
